High-throughput results as filed in PubChem.
Most compounds without a hit are left out; they make up all but 1.6% or so of the library.
KCNQ2 enhance: KCNQ2 (rat) channel potentiation; CHO-K1 KCNQ2, FluxOR thallium flux fluorescence; hits give high values; 310,000 compounds, 0.54% hits; B-score at 10 µM;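 active = fluorescence ratio B-score at least 3 SD of library B-scores, with initial fluorescence B-score within 3 of them, cut at about 5.3 in these data; same plate scores as AID 2156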;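 note: B-score of peak minus minimum over baseline fluorescence ratio after K+ and Tl+ stimulus; positive B-score means potentiation of KCNQ2 with more thallium influx and brighter signal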
Target sequence (O88943 whole entry, looked up): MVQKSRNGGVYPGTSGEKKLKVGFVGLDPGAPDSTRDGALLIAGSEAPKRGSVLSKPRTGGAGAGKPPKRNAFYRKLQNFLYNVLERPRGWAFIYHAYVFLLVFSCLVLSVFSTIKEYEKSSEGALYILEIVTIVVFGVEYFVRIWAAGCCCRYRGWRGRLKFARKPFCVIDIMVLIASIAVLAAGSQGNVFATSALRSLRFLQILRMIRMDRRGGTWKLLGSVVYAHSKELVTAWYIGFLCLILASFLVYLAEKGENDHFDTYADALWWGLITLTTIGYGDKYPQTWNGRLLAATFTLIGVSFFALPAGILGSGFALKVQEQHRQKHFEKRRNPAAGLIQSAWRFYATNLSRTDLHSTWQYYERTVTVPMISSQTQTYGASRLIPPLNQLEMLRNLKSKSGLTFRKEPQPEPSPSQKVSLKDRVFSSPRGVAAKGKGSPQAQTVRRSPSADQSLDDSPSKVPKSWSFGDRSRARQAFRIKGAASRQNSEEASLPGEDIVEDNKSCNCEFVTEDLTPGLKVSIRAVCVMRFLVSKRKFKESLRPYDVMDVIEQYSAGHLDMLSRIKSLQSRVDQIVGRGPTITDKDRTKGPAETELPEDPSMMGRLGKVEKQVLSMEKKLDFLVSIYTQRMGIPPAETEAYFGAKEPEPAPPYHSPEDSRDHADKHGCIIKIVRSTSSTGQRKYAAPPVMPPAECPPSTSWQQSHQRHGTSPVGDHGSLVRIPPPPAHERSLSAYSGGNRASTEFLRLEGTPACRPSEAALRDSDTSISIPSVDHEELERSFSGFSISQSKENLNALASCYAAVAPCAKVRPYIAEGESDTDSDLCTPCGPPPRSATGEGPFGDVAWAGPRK
KCNQ2 inh: KCNQ2 (rat) channel inhibition | 310,000 compounds, 1.1% hits | AID 2156 | O88943 | CHO-K1 KCNQ2, FluxOR thallium flux, 20 min; hits give low values | B-score at 10 µM;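 active = fluorescence ratio B-score at most minus 3 library SDs, with starting brightness B-score within 2 library SDs, cut at about -5.5 in these data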
KCNQ2 inh conf: rat KCNQ2 channel inhibition, confirmatory screen; shares compounds with KCNQ2 inh; KCNQ2-expressing cells, thallium flux; hits give low values; activity change, negative = inhibition, % at 10 µM; 1,000 compounds, 57% hits; AID 493025
KCNQ1 spec: selectivity of KCNQ2 inhibitors against human KCNQ1; shares compounds with KCNQ2 inh; 1,000 compounds, 15% hits; activity change, negative = inhibition, % at 10 µM; KCNQ1-expressing cells, FluxOR thallium flux fluorescence; hits give low values; AID 493026;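 active = activity change at least 3 SD of negative controls below their mean in both duplicate wells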;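 note: CHO cells stably transfected with KCNQ1 and depolarized by potassium stimulus; peak minus minimum fluorescence over baseline after thallium addition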
CHO Tl ctr: counter-screen for KCNQ2 inhibitors: effect in parental CHO cells. activity change, % at 10 µM. AID 493029. shares compounds with KCNQ2 inh. thallium flux counter-screen; hits give low values. 1,000 compounds, 14% hits
KCNQ2 inh confirm: confirmation of rat KCNQ2 potassium channel inhibitors; shares compounds with KCNQ2 inh; calls only at 10 µM; 550 compounds, 49% hits; KCNQ2-expressing cells, automated patch clamp current
A number is an active result; n = inactive; x = not tested or not shown. Unless noted, the rule behind the calls is not given here.

SMILES | KCNQ2 enhance | KCNQ2 inh | others
CCOc1cc(C2NCc3ccccc3-n3cccc32)ccc1O (stereo not given) | x | n
COc1cccc(NP(=O)(Oc2ccccc2)Oc2ccccc2)c1 | x | n
COc1ccc(OCC#CCN2CCCCCC2)cc1 | n | n
CC(=O)c1cccc(NC2=NCC(C)S2)c1 (stereo not given) | n | n
CC(C)n1c(=O)c(C=Nc2ccc(S(N)(=O)=O)cc2)c(O)n(Cc2ccco2)c1=O | n | n
FC(F)(F)c1ccc2c(c1)N(CCCN1CCN(CCCl)CC1)c1ccccc1S2 | n | -7 | KCNQ2 inh conf=-32%;KCNQ1 spec=n;CHO Tl ctr=n;KCNQ2 inh confirm=n
CCn1cc(/C=c2/sc3n(c2=O)C2c4ccccc4OC(C)(N=3)C2C(=O)OC)c(C)n1 (stereo not given) | n | n
O=P(Nc1cccc(Cl)c1)(Oc1ccccc1)Oc1ccccc1 | n | -5.6
CN1CCC(N(C)c2nc(-c3ccc([N+](=O)[O-])cc3)nc3ccccc23)CC1 | n | -6
O=P(OCC(F)(F)C(F)F)(N1CCOCC1)N1CCOCC1 | n | n
CCN1c2nc3ccccn3c(=O)c2CC2(C(=O)N(C)C(=O)N(C)C2=O)C1C (stereo not given) | x | n
Cc1ccc(-c2cc(-c3ccccc3)cc(-c3ccccc3)[n+]2-c2ccccc2C(=O)O)cc1 | x | n
O=C1NC(=O)C2(Cc3ccccc3N3CCCC32)C(=O)N1c1cccc(Cl)c1 (stereo not given) | x | n
Clc1cccc(CNCCc2ccc3c(c2)OCO3)c1 | x | n
O=C(Cn1ncc2c3ccccc3n(Cc3ccccc3F)c2c1=O)N1CCC2(CC1)OCCO2 | 16 | n
Oc1ccccc1CN(CCc1ccccc1)Cc1ccccc1 | n | -6
CN1CCC(c2c[nH]c3ccccc23)C1 (stereo not given) | x | n
CC(C)c1cc(Br)c(NC(=O)Nc2cccnc2)c(Br)c1 | n | n
CC(C)OP(=O)(O)NC(=O)c1ccccc1 | x | n
CC/C=C/CC(=O)N[C@@H](c1ccccc1)[C@@H](O)C(=O)O[C@H]1C[C@@]2(O)[C@@H](OC(=O)c3ccccc3)C3[C@](C)(C(=O)[C@H](OC(C)=O)C(=C1C)C2(C)C)[C@@H](O)C[C@H]1OC[C@@]31OC(C)=O (stereo not given in full) | n | -5.6
COc1cc(C)c(-c2nc(CN3C[C@@H]4C[C@@H](C3)c3cccc(=O)n3C4)c(C)o2)cc1C | n | -5.8
Cc1ccc(N2C(=O)NC(=O)C3(Cc4ccccc4N4CCN(c5ccccc5)CC43)C2=O)cc1 (stereo not given) | n | -7.1
CC(=O)N1CCN(CCN=Cc2c(O)n(-c3ccc(C)cc3)c(=S)[nH]c2=O)CC1 | n | n
Cc1cc(OC(=O)CCNC(=O)OC(C)(C)C)c2c3c(c(=O)oc2c1)CCC3 | x | n
CCN(CC)P(=O)(/C=C(\Cl)c1ccccc1)/C=C(\Cl)c1ccccc1 | n | -5.9
SMILES | KCNQ2 enhance | KCNQ2 inh | others
O=P(O)(O)/C=C(\Cl)c1ccccc1 | x | n
N/C(=N\N=C\c1ccc(O)cc1O)N[N+](=O)[O-] | n | n
CN[C@H]1C[C@H]2O[C@@](C)([C@H]1OC)n1c3ccccc3c3c4c(c5c6ccccc6n2c5c31)C(=O)NC4 | 9.3 | n
CCOc1cccc(C2NCc3ccccc3-n3cccc32)c1O (stereo not given) | n | -6.8
CCCCn1c(O)c(C=NC2CC3CCC2(C)C3(C)C)c(=O)[nH]c1=O (stereo not given) | n | n
CC(C)n1c(=O)c(C=Nc2cccc([N+](=O)[O-])c2)c(O)n(CCc2ccccc2)c1=O | n | -6.7
c1ccc(CN2CCNCC2)nc1 | x | n
CCC(C)C(=O)N[C@@H](c1ccccc1)[C@@H](O)C(=O)O[C@H]1C[C@@]2(O)[C@@H](OC(=O)c3ccccc3)C3[C@](C)(C(=O)[C@H](OC(C)=O)C(=C1C)C2(C)C)[C@@H](O)C[C@H]1OC[C@@]31OC(C)=O (stereo not given in full) | x | n
CC(NCc1ccc(Cl)c(Cl)c1)C(O)c1ccccc1 (stereo not given) | x | n
O=[N+]([O-])c1ccc(-[n+]2c(-c3ccccc3)cc(-c3ccccc3)cc2-c2ccccc2)cc1 | n | n
